Here are results for eight molecules from PubChem BioAssay (EPA / NIEHS).

Activity calls are given as the source filed them. Rule for the calls: active = hit-call score of the fitted dose curve at least 0.9, where 1 is the maximum; inactive = score below 0.9.

Holding throughout (conditions): mRNA level, 48 h; actives raise or lower the signal
Read-out in assay [1]: Tumor necrosis factor receptor superfamily member 6 (Homo sapiens) (UniProt P25445)
Nature of the assay: LTEA_HepaRG_FAS: Life Technologies and Expression Analysis (LTEA) Assay for Fas cell surface death receptor (FAS) using HepaRG (AID 2283447). A digest of the protocol:
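FAS transcript level was measured by TaqMan qRT-PCR against three housekeeping genes after 48 h chemical exposure. Cells were HepaRG, 0.5% DMSO vehicle, with a top concentration of 100 uM and half-log dilutions over eight points, in duplicate.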

Read-out in assay [2]: Fatty acid synthase (Homo sapiens) (UniProt P49327)
Nature of the assay: LTEA_HepaRG_FASN: Life Technologies and Expression Analysis (LTEA) Assay for Fatty Acid Synthase (FASN) using HepaRG (AID 2283448).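 For AC50: differentiated human HepaRG liver cells in serum-free induction medium.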 A digest of the protocol: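 Cells were plated, cultured 48 h, switched to serum-free induction medium, then dosed in duplicate (max 100 uM, half-log dilutions, 0.5% DMSO) for 48 h. RNA was then isolated and FASN quantified by qRT-PCR.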

Read-out in assay [3]: Cyclin D2 (CCND2), CCND2 (gene 894)
Briefly: LTEA_HepaRG_CCND2: Life Technologies and Expression Analysis (LTEA) Assay for Cyclin D2 (CCND2) using HepaRG (AID 2283449). The gist of the method: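 CCND2 transcript levels, quantified by qRT-PCR and normalised to three housekeeping genes, were fitted bidirectionally against 0.5% DMSO. HepaRG cultures were dosed 48 h in duplicate with an 8-point half-log series up to 100 uM.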

Read-out in assay [4]: Cyclin Dependent Kinase Inhibitor 1A (CDKN1A), CDKN1A (gene 1026)
Nature of the assay: LTEA_HepaRG_CDKN1A: Life Technologies and Expression Analysis (LTEA) Assay for Cyclin Dependent Kinase Inhibitor 1A (CDKN1A) using HepaRG (AID 2283450). The gist of the method: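 Read-out is CDKN1A mRNA by TaqMan qRT-PCR, normalized to three housekeeping genes and fitted in both directions against the DMSO baseline. Human HepaRG cells were treated 48 h with test chemicals up to 100 uM in half-log steps, 0.5% DMSO.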

Read-out in assay [5]: Cyclin D1 (CCND1), CCND1 (gene 595)
Briefly: LTEA_HepaRG_CCND1: Life Technologies and Expression Analysis (LTEA) Assay for Cyclin D1 (CCND1) using HepaRG (AID 2283451). The gist of the method: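 HepaRG plated 48 h, medium switched to serum-free induction medium, chemicals added in duplicate (top 100 uM, half-log steps, 0.5% DMSO) for 48 h, cells lysed, RNA measured by TaqMan qRT-PCR.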

Read-out in assay [6]: catalase (CAT), CAT (gene 847)
Briefly: LTEA_HepaRG_CAT: Life Technologies and Expression Analysis (LTEA) Assay for catalase (CAT) using HepaRG (AID 2283452).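 For AC50: TaqMan qRT-PCR signal normalized to ACTB GAPDH and POLR2A housekeeping genes.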 A digest of the protocol:
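Expression of CAT was quantified by TaqMan qRT-PCR with ACTB/GAPDH/POLR2A normalization after 48 h chemical exposure of HepaRG. Eight-point half-log series, top 100 uM, in 0.5% DMSO; gain or loss fitted against vehicle.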

Read-out in assay [7]: flavin-containing dimethylaniline monooxygenases 3 (FMO3), FMO3 (gene 2328)
Nature of the assay: LTEA_HepaRG_FMO3: Life Technologies and Expression Analysis (LTEA) Assay for flavin-containing dimethylaniline monooxygenases 3 (FMO3) using HepaRG (AID 2283453).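 For AC50: differentiated human HepaRG liver cells in serum-free induction medium.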 The gist of the method:
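FMO3 transcript quantified by TaqMan qRT-PCR against three housekeeping genes after 48 h chemical exposure of HepaRG cells. Eight-point half-log series, top 100 uM, 0.5% DMSO vehicle; phenobarbital 1mM induction control; up- or down-regulation fitted.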

Read-out in assay [8]: Cytochrome P450 (CYP1A1), CYP1A1 (gene 1543)
Nature of the assay: LTEA_HepaRG_CYP1A1: Life Technologies and Expression Analysis (LTEA) Assay for Cytochrome P450 (CYP1A1) using HepaRG (AID 2283454). A digest of the protocol: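 HepaRG, 48 h post-plating switched to serum-free induction medium; 8-pt conc-response (top 100 uM, half-log, 0.5% DMSO), duplicates, 48 h. Lysis in RLT, TaqMan qRT-PCR for CYP1A1; gain or loss vs DMSO.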

Read-out in assay [9]: Forkhead box O1 (FOXO1), FOXO1 (gene 2308)
Nature of the assay: LTEA_HepaRG_FOXO1: Life Technologies and Expression Analysis (LTEA) Assay for Forkhead box O1 (FOXO1) using HepaRG (AID 2283456). A digest of the protocol:
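FOXO1 transcript quantified by qRT-PCR after 48 h chemical exposure (top 100 uM, half-log steps, 0.5% DMSO) of HepaRG cells, housekeeping-normalized (ACTB/GAPDH/POLR2A). Changes fitted in both directions relative to vehicle.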

Read-out in assay [10]: growth arrest and DNA damage 45 (GADD45A), GADD45A (gene 1647)
Nature of the assay: LTEA_HepaRG_GADD45A: Life Technologies and Expression Analysis (LTEA) Assay for growth arrest and DNA damage 45 (GADD45A) using HepaRG (AID 2283458). The gist of the method:
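Transcript induction or loss, quantified by TaqMan qRT-PCR against three housekeeping genes, is the read-out. HepaRG cells received chemicals for 48 h across eight half-log concentrations from 100 uM in 0.5% DMSO; gain and loss fitted relative to DMSO.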

Read-out in assay [11]: Forkhead box O3 (FOXO3), FOXO3 (gene 2309)
Nature of the assay: LTEA_HepaRG_FOXO3: Life Technologies and Expression Analysis (LTEA) Assay for Forkhead box O3 (FOXO3) using HepaRG (AID 2283459). The gist of the method:
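FOXO3 transcript measured by qRT-PCR (normalized to ACTB, GAPDH, POLR2A) after 48 h exposure of HepaRG cells in serum-free induction medium. Duplicates, eight half-log concentrations up to 100 uM, 0.5% DMSO; gain or loss fitted against DMSO.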

Read-out in assay [12]: ABC Transporter (ABCB1), ABCB1 (gene 5243)
Nature of the assay: LTEA_HepaRG_ABCB1: Life Technologies and Expression Analysis (LTEA) Assay for ABC Transporter (ABCB1) using HepaRG (AID 2283460). The gist of the method:
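ABCB1 transcript level measured by TaqMan qRT-PCR against three housekeeping genes after 48 h chemical exposure of differentiated HepaRG cells. Top concentration 100 uM, half-log steps, eight points, 0.5% DMSO vehicle; bidirectional fit relative to DMSO.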

Read-out in assay [13]: growth arrest and DNA damage 45 (GADD45B), GADD45B (gene 4616)
Nature of the assay: LTEA_HepaRG_GADD45B: Life Technologies and Expression Analysis (LTEA) Assay for growth arrest and DNA damage 45 (GADD45B) using HepaRG (AID 2283461). A digest of the protocol: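 HepaRG, ~100,000 cells/well, 48 h plating; serum-free induction medium; cpd 100 uM top, half-log x8, 0.5% DMSO, duplicate, 48 h; lysis in RLT, RNA isolation, qRT-PCR; norm ACTB/GAPDH/POLR2A; bidirectional fit vs DMSO.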

Read-out in assay [14]: ABC Transporter (ABCC3), ABCC3 (gene 8714)
Briefly: LTEA_HepaRG_ABCC3: Life Technologies and Expression Analysis (LTEA) Assay for ABC Transporter (ABCC3) using HepaRG (AID 2283462). The gist of the method: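 Human HepaRG, 48 h dosing, 8-pt half-log series from 100 uM, 0.5% DMSO vehicle, duplicates. ABCC3 mRNA by TaqMan qRT-PCR, housekeeping-normalized; bidirectional curve fit vs DMSO.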

Read-out in assay [15]: ABC Transporter (ABCB11), ABCB11 (gene 8647)
Nature of the assay: LTEA_HepaRG_ABCB11: Life Technologies and Expression Analysis (LTEA) Assay for ABC Transporter (ABCB11) using HepaRG (AID 2283463). A digest of the protocol: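 ABCB11 transcript levels quantified by TaqMan qRT-PCR against three housekeeping genes after 48 h chemical exposure of HepaRG cultures. Concentrations up to 100 uM in half-log steps, 0.5% DMSO vehicle; both induction and suppression scored.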

Read-out in assay [16]: ABC Transporter (ABCC2), ABCC2 (gene 1244)
Briefly: LTEA_HepaRG_ABCC2: Life Technologies and Expression Analysis (LTEA) Assay for ABC Transporter (ABCC2) using HepaRG (AID 2283464). The gist of the method:
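HepaRG, 48 h post-plating; serum-free induction medium; cpd 8-pt, 100 uM top, half-log, 0.5% DMSO, duplicate, 48 h. Readout: ABCC2 mRNA by qRT-PCR, norm. ACTB/GAPDH/POLR2A. Bidirectional fit vs DMSO baseline.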

Read-out in assay [17]: Broad substrate specificity ATP-binding cassette transporter ABCG2 (Homo sapiens) (UniProt Q9UNQ0)
Nature of the assay: LTEA_HepaRG_ABCG2: Life Technologies and Expression Analysis (LTEA) Assay for ABC Transporter (ABCG2) using HepaRG (AID 2283465). The gist of the method:
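ABCG2 transcript was quantified by TaqMan qRT-PCR against three housekeeping genes in HepaRG cells. Cells were treated in duplicate for 48 h across an 8-point half-log series up to 100 uM, with 0.5% DMSO vehicle. Gain or loss versus DMSO was fit.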

Read-out in assay [18]: CFLAR gene, CFLAR (gene 8837)
Briefly: LTEA_HepaRG_CFLAR: Life Technologies and Expression Analysis (LTEA) Assay for CFLAR gene using HepaRG (AID 2283455). A digest of the protocol:
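Transcript level by qRT-PCR (normalized to ACTB, GAPDH and POLR2A) after 48 h chemical exposure of HepaRG cells, top concentration 100 uM with half-log steps, 0.5% DMSO vehicle, duplicates; fitted bidirectionally against DMSO baseline.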

Chain of Broad substrate specificity ATP-binding cassette transporter ABCG2 (Homo sapiens) (Q9UNQ0 whole entry, looked up): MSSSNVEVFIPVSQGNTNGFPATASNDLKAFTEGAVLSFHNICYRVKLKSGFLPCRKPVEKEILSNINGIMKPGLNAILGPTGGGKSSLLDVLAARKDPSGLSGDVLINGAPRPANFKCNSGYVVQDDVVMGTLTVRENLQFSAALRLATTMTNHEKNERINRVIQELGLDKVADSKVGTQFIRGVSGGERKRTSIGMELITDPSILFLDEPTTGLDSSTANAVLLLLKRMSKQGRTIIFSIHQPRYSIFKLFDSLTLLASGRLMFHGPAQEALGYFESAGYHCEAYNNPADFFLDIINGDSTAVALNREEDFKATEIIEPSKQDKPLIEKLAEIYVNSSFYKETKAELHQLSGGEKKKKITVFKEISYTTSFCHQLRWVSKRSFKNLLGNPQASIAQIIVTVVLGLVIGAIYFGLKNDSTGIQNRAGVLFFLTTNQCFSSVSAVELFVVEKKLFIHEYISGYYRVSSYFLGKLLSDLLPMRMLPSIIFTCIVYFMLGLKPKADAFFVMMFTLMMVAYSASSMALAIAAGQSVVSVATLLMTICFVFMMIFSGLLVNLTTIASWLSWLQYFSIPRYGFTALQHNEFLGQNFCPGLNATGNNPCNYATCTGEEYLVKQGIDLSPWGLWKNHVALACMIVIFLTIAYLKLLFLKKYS
Chain of Fatty acid synthase (Homo sapiens) (P49327 whole entry, looked up): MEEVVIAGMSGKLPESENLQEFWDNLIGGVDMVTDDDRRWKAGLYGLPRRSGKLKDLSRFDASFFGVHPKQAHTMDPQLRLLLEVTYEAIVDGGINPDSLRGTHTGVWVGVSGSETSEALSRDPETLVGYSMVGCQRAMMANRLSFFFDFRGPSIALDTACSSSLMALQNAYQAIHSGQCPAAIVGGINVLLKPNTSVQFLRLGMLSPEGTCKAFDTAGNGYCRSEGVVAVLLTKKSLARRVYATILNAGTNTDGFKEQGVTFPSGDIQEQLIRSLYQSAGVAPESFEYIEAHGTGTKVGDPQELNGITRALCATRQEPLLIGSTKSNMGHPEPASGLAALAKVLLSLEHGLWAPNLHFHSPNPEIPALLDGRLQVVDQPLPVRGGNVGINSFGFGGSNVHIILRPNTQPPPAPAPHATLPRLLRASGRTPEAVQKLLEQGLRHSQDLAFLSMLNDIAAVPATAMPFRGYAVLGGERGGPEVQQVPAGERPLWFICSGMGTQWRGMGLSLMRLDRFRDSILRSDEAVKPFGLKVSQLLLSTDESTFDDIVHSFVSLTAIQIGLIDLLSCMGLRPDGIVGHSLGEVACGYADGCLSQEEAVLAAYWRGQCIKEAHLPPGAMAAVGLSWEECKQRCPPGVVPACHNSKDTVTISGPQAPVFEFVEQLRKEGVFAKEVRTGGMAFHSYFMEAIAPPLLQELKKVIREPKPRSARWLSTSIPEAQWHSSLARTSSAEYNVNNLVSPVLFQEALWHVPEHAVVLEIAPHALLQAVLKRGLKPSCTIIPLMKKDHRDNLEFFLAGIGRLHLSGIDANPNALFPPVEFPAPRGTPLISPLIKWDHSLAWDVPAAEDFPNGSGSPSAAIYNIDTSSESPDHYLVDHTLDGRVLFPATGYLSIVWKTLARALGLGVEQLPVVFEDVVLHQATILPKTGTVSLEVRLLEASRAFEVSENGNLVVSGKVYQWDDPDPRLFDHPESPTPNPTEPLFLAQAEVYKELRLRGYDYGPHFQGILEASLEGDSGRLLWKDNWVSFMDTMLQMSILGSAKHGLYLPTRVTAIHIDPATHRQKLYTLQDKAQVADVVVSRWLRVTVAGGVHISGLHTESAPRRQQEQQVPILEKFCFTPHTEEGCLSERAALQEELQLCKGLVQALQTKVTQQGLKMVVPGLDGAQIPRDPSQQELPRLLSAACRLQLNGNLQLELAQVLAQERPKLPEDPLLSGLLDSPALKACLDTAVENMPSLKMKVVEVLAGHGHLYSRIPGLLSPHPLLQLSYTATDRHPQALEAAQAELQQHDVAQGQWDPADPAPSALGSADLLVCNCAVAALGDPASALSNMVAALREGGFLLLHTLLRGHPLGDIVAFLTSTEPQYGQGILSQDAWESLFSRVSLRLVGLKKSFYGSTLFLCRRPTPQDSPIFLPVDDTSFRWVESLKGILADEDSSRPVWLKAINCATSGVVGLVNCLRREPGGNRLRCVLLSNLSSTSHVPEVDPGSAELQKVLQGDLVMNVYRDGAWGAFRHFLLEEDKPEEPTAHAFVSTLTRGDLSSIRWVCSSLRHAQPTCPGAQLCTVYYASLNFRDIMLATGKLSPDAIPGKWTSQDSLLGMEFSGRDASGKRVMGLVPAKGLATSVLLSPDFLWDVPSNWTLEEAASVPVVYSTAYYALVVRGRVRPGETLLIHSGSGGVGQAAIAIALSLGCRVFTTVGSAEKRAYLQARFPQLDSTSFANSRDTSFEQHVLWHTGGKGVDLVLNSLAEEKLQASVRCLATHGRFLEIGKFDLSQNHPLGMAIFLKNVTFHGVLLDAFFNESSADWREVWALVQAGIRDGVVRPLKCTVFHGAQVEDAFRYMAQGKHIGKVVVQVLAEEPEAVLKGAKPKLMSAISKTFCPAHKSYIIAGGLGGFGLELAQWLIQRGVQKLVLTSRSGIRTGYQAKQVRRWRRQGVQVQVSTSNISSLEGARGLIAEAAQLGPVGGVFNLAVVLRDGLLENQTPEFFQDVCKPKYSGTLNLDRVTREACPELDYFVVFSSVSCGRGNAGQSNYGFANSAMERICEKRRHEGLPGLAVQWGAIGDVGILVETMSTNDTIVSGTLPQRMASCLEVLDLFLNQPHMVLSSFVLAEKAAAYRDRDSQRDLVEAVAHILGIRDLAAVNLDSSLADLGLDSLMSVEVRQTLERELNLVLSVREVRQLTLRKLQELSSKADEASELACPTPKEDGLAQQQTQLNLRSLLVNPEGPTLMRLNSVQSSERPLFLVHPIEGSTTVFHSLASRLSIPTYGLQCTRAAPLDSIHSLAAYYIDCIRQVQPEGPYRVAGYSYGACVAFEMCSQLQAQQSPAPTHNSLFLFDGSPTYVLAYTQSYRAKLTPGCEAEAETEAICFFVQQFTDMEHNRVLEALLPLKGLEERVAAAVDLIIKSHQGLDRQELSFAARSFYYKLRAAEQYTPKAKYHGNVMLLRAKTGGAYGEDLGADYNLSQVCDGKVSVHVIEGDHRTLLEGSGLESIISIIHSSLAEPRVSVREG

Consider `CNCc1cc(F)ccc1Oc1ccc(Cl)c(Cl)c1`, for which the result in [1], in assay [3], in [5], in assay [8], in [9] and in [10] was inactive. For the same molecule, the result in [11], in [12], in [14], in assay [15] and in assay [17] was inactive. The AC50 in assay [2] is 50 µM (active); in [4], 20.5 µM (active); in assay [6], 82.8 µM (active); in assay [7], 93.3 µM (active); in assay [13] it was 91.3 µM (active); in assay [16], 75.6 µM (active).
Take `CCOC(=O)C(C)(C)Oc1ccc(Cl)cc1`: the molecule was called inactive in [1], in assay [2], in [4], in assay [5], in assay [6] and in [7]. Also, the outcome in [18], in assay [9], in assay [10], in [12], in assay [13] and in assay [14] was inactive. The molecule was classed as inactive in assay [17]. In addition, the AC50 in assay [3] is 12.2 µM (active); in assay [8], 50 µM (active).
With `CCCCCCCC=O`, the molecule was called inactive in [1], in [2], in assay [3], in assay [4], in [5] and in assay [7]. Besides, the outcome in [9], in [10], in assay [12], in assay [13], in assay [14] and in assay [17] was inactive. In addition, the values for the AC50 in assay [6] and in [8] were 1.44 µM (active) and 50 µM (active), respectively.
Regarding `C[Si]1(C)O[Si](C)(C)O[Si](C)(C)O[Si](C)(C)O1`, the call in [1], in assay [2], in [3], in assay [4], in [5] and in assay [6] was inactive. Besides, the result in [7], in assay [8], in assay [9], in assay [10], in assay [11] and in [12] was inactive. Further, the outcome in assay [13], in assay [14] and in [17] was inactive.
With `COc1cc(C=O)ccc1O`, the outcome in [1], in assay [2], in [3], in [4], in assay [5] and in [6] was inactive. Also, the molecule was classed as inactive in assay [7], in [8], in assay [9], in assay [10], in assay [12] and in [13]. The outcome in assay [14] and in [17] was inactive.
As to `FC(F)(F)C(F)(F)C(F)(F)C(F)(F)C(F)(F)C(F)(F)CCI`, the molecule was called inactive in assay [1], in assay [2], in assay [3], in assay [4], in assay [6] and in assay [7]. For the same molecule, the outcome in assay [8], in assay [18], in [9], in [10], in [11] and in assay [12] was inactive. Besides, the result in [13], in assay [14], in assay [15] and in assay [17] was inactive.
In the case of `Nc1nc(N)c2nc(CNc3ccc(C(=O)N[C@@H](CCC(=O)O)C(=O)O)cc3)cnc2n1`, the result in assay [1], in assay [3], in assay [4], in assay [6], in [7] and in assay [8] was inactive. The result in [18], in assay [9], in assay [10], in assay [11], in [12] and in assay [13] was inactive. The molecule was called inactive in [14] and in [17]. The AC50 was 0.0999 µM (active) in assay [2] and 104 nM (active) in assay [15].
Regarding `CC(=O)Oc1ccccc1C(=O)O`, the molecule was called inactive in assay [1], in assay [2], in [3], in [4], in [6] and in [7]. Moreover, the result in [18], in assay [9], in [10], in assay [11], in [12] and in [13] was inactive. Moreover, the call in assay [14], in assay [16] and in [17] was inactive. Moreover, in assay [8], the AC50 was 50 µM (active).
